C diff HTS: inhibitors of Clostridium difficile growth | growth activity, negative = inhibition, % at 16 µg/mL (by protocol) | AID 1259249 | actives 0.25% (n = 86,000) | Clostridium difficile clinical isolate growth, OD600, 24 h; active compounds read low;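 active means mean growth activity at or below -80% and every replicate also at or below -80%; inconclusive means mean at or below -80% but some replicate above -80%; inactive means mean growth activity above -80%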
T cruzi growth: T. cruzi proliferation inhibition; actives 5.9% (n = 77,000); AID 624255; inhibition, % at 8.34 µM; T. cruzi beta-gal in NIH3T3, GalScreen luminescence, 90 h;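 active means mean inhibition above about 93%, with at least 55% of replicates each passing it, limit read from the data, passing the limit was not always enough; inconclusive means only one of those two conditions holds; inactive means neither condition holds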
Pf Dd2 inh: P. falciparum Dd2 growth inhibition | actives 2.3% (n = 94,000) | SYBR Green, 72 h; active compounds read low | activity change, % at 10 µM | AID 1159554; in the data active means activity change below about -80%; inconclusive means no clear call, values can overlap the other calls
Numbers stand for hits; i = inactive; ? = inconclusive; nt = not tested or not shown; ! = repeats disagree. An excerpt weighted towards active compounds, which were near 6.8% of everything screened.

SMILES	C diff HTS	T cruzi growth	Pf Dd2 inh
COc1ccc2c3c(n(C)c2c1)[C@H](CO)N(C(C)=O)CC31CN(C(=O)Nc2ccc(F)cc2)C1	i	nt	i
C[C@@H]1CN([C@H](C)CO)C(=O)c2cccc(NC(=O)CCCCCC(=O)Nc3ccccc3N)c2O[C@@H]1CN(C)Cc1ccc(Cl)c(Cl)c1	i	nt	-91
C[C@@H]1CCCCO[C@H](CN(C)C(=O)Nc2ccc(F)cc2)[C@@H](C)CN([C@@H](C)CO)C(=O)c2cc(NC(=O)C3CCCCC3)ccc2O1	i	i	-86
C[C@@H]1CCCCO[C@H](CN(C)C(=O)CCC(F)(F)F)[C@H](C)CN([C@@H](C)CO)C(=O)c2cc(NC(=O)c3ccccc3)ccc2O1	i	i	i
CCCC#Cc1ccc([C@H]2[C@@H](CO)N3CCCCN(CC4CC4)C[C@H]23)cc1	i	i	i
C[C@H](CO)N1C[C@H](C)[C@@H](CN(C)C(=O)Nc2ccc3c(c2)OCO3)OCCCC[C@H](C)Oc2ccc(NS(C)(=O)=O)cc2C1=O	i	i	i
COc1ccc(-c2ccc(C3[C@@H]4CN(Cc5cc(OC)cc(OC)c5)C[C@H]3N4)cc2)cc1 (stereo partly specified)	-101!	nt	-88!
CC(C)NC(=O)N(C)C[C@@H]1Oc2ccc(NS(C)(=O)=O)cc2CC(=O)N([C@H](C)CO)C[C@H]1C	i	nt	i
C[C@H](CO)N1C[C@H](C)[C@H](CN(C)Cc2ccc(C(F)(F)F)cc2)OCc2ccccc2-c2c(n(C)c3ccccc23)C1=O	i	nt	-83
C[C@@H]1CCCCO[C@H](CN(C)CC2CC2)[C@H](C)CN([C@H](C)CO)C(=O)c2cc(NC(=O)c3ccccc3)ccc2O1	i	i	-81
CO[C@H]1CN(C)C(=O)c2cc(NS(=O)(=O)c3ccccc3)ccc2OC[C@H](C)N(Cc2cccnc2)C[C@@H]1C	nt	i	i
COc1ccc(NC(=O)N(C)C[C@H]2OCCCC[C@@H](C)Oc3ccc(NC(=O)NC(C)C)cc3C(=O)N([C@H](C)CO)C[C@H]2C)cc1	i	i	i
COc1ccc(NC(=O)N(C)C[C@H]2Oc3cc(C#CCC(C)C)ccc3S(=O)(=O)N([C@H](C)CO)C[C@H]2C)cc1	i	i	-88
Cc1ccc(S(=O)(=O)N(C)C[C@H]2OCCCC[C@@H](C)Oc3ccc(NC(=O)NC(C)C)cc3C(=O)N([C@H](C)CO)C[C@@H]2C)cc1	i	i	i
C[C@@H]1CN([C@@H](C)CO)C(=O)c2cc(NC(=O)CCC(F)(F)F)ccc2O[C@@H]1CN(C)CC1CC1	i	i	i
C[C@@H]1CN([C@@H](C)CO)C(=O)c2cc(C#CC3CC3)cnc2O[C@H]1CN(C)Cc1ccccn1	i	i	i
C[C@H]1CN([C@@H](C)CO)C(=O)c2cc(NC(=O)Nc3ccc(C(F)(F)F)cc3)ccc2O[C@H]1CN(C)C(=O)Nc1cccc2ccccc12	i	i	i
C[C@@H]1CN([C@@H](C)CO)C(=O)c2c(c3ccccc3n2C)-c2ccccc2CO[C@H]1CN(C)C(=O)Nc1ccccc1C(F)(F)F	i	nt	-90
C[C@@H]1CN([C@H](C)CO)C(=O)c2cc(NC(=O)CCC(F)(F)F)ccc2O[C@@H](C)CCCCO[C@@H]1CN(C)Cc1ccc(Cl)c(Cl)c1	i	i	i
COc1cccc(-c2ccc3c(c2)[C@@H]2[C@@H](CCN2C(=O)C2CCCC2)[C@H](CO)N3)c1	i	nt	-86
C[C@@H]1CCCCO[C@@H](CN(C)C(=O)Nc2cccc3ccccc23)[C@H](C)CN([C@@H](C)CO)C(=O)c2cc(NC(=O)C3CCCCC3)ccc2O1	i	i	-83
CCCC#Cc1ccc2c(c1)O[C@H](CN(C)C(=O)Nc1ccc(OC)cc1)[C@H](C)CN([C@H](C)CO)S2(=O)=O	nt	i	-87
CS(=O)(=O)N1[C@H](C#N)[C@@H](c2ccc(C#CC3CCCC3)cc2)[C@@H]1CO	i	i	i
COc1ccccc1S(=O)(=O)N[C@H]1C=C[C@@H](CC(=O)N2CCOCC2)O[C@@H]1CO	i	i	i
C[C@@H]1CCCCO[C@H](CN(C)C(=O)Nc2ccccc2)[C@H](C)CN([C@H](C)CO)C(=O)c2cc(NC(=O)C3CCCCC3)ccc2O1	nt	i	-87
COc1cccc(-c2ccc3c(c2)[C@@H]2[C@@H](CCN2C(=O)C2CCCCC2)[C@H](CO)N3)c1	i	nt	-89
C[C@@H]1CN([C@@H](C)CO)C(=O)c2cc(NC(=O)CCC(F)(F)F)ccc2O[C@@H](C)CCCCO[C@@H]1CN(C)C(=O)Nc1cccc2ccccc12	i	i	-89
Cc1ccc(S(=O)(=O)N2C[C@@H]3N[C@H](C2)C3c2ccc(-c3ccncc3)cc2)cc1 (stereo partly specified)	i	nt	-81!
CC(=O)N[C@H]1CC[C@H](CCNC(=O)Nc2ccc(C(F)(F)F)cc2)O[C@H]1CO	-95	i	i
O=C(Nc1ccccc1F)N[C@H]1CC[C@@H](CCNS(=O)(=O)c2ccc(Cl)cc2)O[C@@H]1CO	nt	i	i

Screening results: PubChem BioAssay, Broad Institute
